# Reference: PMC7862700, “An all-to-all approach to the identification of sequence-specific readers for epigenetic DNA modifications on cytosine”
# Experiments:
# Assay in all cases: DAPPL (digital affinity profiling via proximity ligation, sequencing); 10 mM Tris-HCl pH 7.5, 50 mM NaCl, 1 mM DTT, 4% glycerol, room temperature, 30 min; GST-TFs on glutathione beads, 16-mer random dsDNA library, 0.1% formaldehyde crosslink after washing; high values mean tight binding
# FLI1 = target: T1, FLI1 (Homo sapiens, UniProt Q01543 1-452); details: protein: recombinant; tags: N-terminal GST; dsDNA, one strand shown
# T1 sequence: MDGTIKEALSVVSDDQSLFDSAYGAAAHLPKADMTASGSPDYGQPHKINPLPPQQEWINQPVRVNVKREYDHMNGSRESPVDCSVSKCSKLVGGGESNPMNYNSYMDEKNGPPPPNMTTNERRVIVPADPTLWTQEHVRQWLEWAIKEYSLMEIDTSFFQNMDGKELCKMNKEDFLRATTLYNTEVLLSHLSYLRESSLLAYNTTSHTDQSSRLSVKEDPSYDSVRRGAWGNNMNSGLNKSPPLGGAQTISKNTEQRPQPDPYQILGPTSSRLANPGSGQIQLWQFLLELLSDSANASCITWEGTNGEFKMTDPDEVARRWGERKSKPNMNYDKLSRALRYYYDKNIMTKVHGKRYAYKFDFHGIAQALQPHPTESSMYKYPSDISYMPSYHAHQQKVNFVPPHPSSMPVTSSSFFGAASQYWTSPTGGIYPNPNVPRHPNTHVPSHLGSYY
# In short: (§1)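 Binding signal is defined as a hexamer's read frequency for one factor over its frequency for the tag-only sample. To obtain reads, GST-fused human transcription factors were expressed in yeast, captured on glutathione beads, barcoded with DNA and pooled with that sample. Pools met 200 nmole of a 16-mer random double-stranded DNA library in Tris/NaCl/DTT/glycerol buffer for 30 min at room temperature before washing, 0.1% formaldehyde crosslinking, proximity ligation (BsaI/T4 ligase, 1 h, 37 °C), PCR and Illumina NextSeq500 sequencing.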
# ELK1 = target: T2, ELK1 (Homo sapiens, UniProt P19419 1-428); details: protein: recombinant; tags: N-terminal GST; dsDNA, one strand shown
# T2 sequence: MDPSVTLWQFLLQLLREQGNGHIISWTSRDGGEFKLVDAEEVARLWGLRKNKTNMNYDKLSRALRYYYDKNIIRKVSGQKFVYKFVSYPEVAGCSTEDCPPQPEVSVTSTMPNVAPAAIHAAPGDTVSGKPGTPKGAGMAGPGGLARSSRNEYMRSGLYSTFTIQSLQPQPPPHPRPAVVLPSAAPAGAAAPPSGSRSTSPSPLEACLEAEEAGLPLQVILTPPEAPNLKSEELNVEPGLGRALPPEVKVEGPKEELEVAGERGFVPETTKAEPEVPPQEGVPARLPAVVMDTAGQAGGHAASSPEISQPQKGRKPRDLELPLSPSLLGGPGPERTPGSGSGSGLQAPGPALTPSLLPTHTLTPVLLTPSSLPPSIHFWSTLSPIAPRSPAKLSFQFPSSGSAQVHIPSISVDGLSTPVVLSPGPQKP
# In short: as §1
# GABPA = target: T3, GABPA (Homo sapiens, UniProt Q06546 1-454); details: protein: recombinant; tags: N-terminal GST; dsDNA, one strand shown
# T3 sequence: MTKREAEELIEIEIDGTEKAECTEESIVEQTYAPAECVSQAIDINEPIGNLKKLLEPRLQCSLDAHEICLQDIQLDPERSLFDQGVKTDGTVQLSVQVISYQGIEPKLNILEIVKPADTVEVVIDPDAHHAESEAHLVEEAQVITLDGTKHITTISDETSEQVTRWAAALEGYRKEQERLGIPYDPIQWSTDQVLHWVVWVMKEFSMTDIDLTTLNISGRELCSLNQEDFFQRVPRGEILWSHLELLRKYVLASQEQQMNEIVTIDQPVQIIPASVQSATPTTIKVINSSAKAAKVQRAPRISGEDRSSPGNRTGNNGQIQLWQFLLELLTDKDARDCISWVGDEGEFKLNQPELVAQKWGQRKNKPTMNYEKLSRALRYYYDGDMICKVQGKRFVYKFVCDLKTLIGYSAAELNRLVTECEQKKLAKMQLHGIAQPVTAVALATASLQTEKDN
# In short: as §1
# ERG = target: T4, ERG (Homo sapiens, UniProt P11308 1-479); details: protein: recombinant; tags: N-terminal GST; dsDNA, one strand shown
# T4 sequence: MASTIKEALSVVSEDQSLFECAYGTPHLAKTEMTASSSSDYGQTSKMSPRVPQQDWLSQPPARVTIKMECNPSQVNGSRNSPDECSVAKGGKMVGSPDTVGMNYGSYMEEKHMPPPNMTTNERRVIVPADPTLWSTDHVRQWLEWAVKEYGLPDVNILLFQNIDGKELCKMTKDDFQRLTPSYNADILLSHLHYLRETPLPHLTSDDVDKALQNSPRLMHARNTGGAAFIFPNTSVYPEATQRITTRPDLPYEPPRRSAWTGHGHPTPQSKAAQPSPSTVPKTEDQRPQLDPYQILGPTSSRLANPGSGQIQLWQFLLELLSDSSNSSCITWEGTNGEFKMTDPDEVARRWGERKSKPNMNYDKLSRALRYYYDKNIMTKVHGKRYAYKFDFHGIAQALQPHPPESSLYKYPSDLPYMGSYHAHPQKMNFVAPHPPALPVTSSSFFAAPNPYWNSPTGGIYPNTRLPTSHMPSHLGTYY
# In short: as §1
# ELF1 = ELF1 (Homo sapiens, UniProt P32519 1-619); details: protein: recombinant; tags: N-terminal GST; dsDNA, one strand shown
# ELF1, sequence (P32519 whole entry): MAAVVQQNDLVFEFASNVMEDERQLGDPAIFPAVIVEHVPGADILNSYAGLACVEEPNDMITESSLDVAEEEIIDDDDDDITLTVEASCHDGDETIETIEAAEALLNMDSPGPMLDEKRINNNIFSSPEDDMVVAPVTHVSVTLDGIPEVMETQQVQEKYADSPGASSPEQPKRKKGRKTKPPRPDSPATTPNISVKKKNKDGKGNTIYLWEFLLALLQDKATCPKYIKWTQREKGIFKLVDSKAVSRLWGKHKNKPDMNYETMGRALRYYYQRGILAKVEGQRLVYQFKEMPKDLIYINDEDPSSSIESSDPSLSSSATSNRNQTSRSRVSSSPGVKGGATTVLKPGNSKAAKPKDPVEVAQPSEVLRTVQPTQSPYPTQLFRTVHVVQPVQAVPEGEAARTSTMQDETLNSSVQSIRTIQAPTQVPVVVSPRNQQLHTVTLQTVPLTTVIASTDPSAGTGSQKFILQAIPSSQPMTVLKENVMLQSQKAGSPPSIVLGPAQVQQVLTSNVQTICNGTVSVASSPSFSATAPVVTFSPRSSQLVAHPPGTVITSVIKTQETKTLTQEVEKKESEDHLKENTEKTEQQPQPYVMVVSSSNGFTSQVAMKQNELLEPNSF
# In short: as §1
# EHF = target: T5, EHF (Homo sapiens, UniProt Q9NZC4 1-300); details: protein: recombinant; tags: N-terminal GST; dsDNA, one strand shown
# T5 sequence: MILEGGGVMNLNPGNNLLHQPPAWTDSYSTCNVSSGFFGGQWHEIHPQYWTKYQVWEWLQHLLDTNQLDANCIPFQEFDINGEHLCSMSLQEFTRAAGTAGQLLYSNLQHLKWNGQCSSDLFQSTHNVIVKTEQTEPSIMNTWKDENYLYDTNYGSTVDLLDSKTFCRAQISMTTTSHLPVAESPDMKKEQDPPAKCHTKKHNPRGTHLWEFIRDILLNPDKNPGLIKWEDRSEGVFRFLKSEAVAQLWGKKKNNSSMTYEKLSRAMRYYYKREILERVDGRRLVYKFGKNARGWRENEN
# In short: as §1
# SPI1 = SPI1 (Homo sapiens, UniProt P17947 1-270); details: protein: recombinant; tags: N-terminal GST; dsDNA, one strand shown
# In short: as §1
# SPIB = SPIB (Homo sapiens, UniProt Q01892 1-262); details: protein: recombinant; tags: N-terminal GST; dsDNA, one strand shown
# SPIB, sequence (Q01892 whole entry): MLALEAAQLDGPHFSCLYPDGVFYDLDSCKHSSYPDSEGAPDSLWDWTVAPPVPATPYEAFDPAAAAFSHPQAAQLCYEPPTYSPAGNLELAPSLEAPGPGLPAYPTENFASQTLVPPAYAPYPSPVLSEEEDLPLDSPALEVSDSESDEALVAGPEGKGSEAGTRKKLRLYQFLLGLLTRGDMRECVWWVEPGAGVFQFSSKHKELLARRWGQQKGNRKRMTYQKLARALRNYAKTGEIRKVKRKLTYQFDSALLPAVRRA
# In short: as §1
# ELK3 = target: T6, ELK3 (Homo sapiens, UniProt P41970 1-407); details: protein: recombinant; tags: N-terminal GST; dsDNA, one strand shown
# T6 sequence: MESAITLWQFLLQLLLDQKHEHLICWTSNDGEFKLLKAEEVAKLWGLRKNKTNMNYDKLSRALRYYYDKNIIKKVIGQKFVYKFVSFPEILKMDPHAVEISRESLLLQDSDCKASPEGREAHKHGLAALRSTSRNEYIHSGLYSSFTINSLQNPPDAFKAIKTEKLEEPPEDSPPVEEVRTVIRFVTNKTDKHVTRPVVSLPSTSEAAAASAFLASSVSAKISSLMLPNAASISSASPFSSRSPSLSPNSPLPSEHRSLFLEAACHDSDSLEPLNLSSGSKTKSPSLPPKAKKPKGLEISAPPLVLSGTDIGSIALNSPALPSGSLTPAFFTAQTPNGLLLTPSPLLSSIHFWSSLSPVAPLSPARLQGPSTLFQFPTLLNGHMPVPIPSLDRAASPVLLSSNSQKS
# In short: as §1
# FEV = target: T7, FEV (Homo sapiens, UniProt Q99581 1-238); details: protein: recombinant; tags: N-terminal GST; dsDNA, one strand shown
# T7 sequence: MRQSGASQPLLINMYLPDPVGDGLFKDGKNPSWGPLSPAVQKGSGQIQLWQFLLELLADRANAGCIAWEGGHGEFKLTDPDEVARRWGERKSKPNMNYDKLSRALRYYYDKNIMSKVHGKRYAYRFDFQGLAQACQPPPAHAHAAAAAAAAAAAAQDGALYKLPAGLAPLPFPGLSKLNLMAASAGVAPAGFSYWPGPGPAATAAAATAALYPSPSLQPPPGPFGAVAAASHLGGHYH
# In short: as §1
# ETV5 = ETV5 (Homo sapiens, UniProt P41161 1-510); details: protein: recombinant; tags: N-terminal GST; dsDNA, one strand shown
# ETV5, sequence (P41161 whole entry): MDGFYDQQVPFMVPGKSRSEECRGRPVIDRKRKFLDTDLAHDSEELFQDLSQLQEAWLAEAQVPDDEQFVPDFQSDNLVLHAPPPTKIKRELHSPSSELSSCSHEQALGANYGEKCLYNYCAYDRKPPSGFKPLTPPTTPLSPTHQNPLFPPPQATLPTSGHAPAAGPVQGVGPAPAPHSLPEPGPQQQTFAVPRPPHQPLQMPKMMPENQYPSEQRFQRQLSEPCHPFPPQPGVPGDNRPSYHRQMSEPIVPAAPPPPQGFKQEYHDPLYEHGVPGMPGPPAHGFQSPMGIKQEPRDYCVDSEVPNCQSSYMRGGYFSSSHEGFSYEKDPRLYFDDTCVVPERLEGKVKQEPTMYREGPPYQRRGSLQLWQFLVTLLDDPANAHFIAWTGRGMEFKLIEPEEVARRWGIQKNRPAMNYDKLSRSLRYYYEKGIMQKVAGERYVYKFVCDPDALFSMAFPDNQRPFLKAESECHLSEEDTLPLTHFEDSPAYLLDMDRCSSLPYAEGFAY
# In short: as §1
# HSF1 = HSF1 (Homo sapiens, UniProt Q00613 1-529); details: protein: recombinant; tags: N-terminal GST; chain copies: 3; dsDNA, one strand shown
# HSF1, sequence (Q00613 whole entry): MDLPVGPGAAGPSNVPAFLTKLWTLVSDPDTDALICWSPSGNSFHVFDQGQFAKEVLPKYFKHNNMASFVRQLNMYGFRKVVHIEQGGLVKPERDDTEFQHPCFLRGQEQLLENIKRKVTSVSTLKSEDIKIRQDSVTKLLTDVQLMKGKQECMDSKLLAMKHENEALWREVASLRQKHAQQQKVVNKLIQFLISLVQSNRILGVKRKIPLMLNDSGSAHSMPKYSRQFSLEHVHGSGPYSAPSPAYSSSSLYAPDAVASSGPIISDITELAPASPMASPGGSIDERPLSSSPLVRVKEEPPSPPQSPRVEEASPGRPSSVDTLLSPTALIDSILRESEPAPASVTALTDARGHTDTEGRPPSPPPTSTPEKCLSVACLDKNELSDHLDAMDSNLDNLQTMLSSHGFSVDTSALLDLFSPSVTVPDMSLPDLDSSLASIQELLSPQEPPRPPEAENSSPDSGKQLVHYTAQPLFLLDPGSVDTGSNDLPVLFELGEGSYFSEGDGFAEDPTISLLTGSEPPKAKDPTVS
# In short: as §1
# SPIC = target: T8, SPIC (Homo sapiens, UniProt Q8N5J4 1-248); details: protein: recombinant; tags: N-terminal GST; dsDNA, one strand shown
# T8 sequence: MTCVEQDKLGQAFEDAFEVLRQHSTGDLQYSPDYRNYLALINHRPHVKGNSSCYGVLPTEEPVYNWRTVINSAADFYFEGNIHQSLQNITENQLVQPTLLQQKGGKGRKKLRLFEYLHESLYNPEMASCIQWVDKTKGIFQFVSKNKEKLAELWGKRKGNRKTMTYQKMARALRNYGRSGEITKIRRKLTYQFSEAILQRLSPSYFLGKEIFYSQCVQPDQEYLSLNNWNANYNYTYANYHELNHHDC
# In short: as §1
# ELF4 = ELF4 (Homo sapiens, UniProt Q99607 1-663); details: protein: recombinant; tags: N-terminal GST; dsDNA, one strand shown
# ELF4, sequence (Q99607 whole entry): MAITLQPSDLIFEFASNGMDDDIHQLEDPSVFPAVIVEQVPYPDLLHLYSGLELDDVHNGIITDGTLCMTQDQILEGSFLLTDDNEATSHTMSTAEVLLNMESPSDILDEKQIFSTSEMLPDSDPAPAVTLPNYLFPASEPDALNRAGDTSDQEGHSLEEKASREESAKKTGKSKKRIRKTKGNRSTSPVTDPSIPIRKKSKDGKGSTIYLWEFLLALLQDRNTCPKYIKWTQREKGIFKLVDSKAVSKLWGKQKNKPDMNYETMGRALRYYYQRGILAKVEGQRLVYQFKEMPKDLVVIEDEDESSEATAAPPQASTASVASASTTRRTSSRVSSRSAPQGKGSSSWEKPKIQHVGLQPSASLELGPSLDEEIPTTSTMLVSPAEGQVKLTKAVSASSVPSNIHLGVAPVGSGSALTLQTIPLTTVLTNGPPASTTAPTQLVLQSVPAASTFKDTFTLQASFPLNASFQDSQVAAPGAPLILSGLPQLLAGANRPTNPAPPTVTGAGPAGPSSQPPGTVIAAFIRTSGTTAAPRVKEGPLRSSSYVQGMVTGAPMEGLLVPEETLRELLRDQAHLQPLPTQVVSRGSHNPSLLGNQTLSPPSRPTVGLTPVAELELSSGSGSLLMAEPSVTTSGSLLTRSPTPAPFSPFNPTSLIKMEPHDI
# In short: as §1
# ELK4 = target: T9, ELK4 (Homo sapiens, UniProt P28324-2 1-405); details: protein: recombinant; tags: N-terminal GST; dsDNA, one strand shown
# T9 sequence: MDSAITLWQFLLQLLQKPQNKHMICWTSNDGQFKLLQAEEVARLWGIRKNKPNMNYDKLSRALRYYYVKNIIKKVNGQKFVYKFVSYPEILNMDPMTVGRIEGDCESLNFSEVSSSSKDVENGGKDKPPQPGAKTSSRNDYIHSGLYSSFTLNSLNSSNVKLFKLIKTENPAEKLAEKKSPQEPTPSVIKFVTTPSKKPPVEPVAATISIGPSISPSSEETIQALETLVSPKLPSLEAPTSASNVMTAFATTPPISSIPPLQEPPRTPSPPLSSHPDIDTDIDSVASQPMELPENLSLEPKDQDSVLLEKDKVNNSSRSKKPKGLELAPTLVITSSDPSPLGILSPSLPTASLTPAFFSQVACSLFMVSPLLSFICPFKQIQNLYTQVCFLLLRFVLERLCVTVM
# In short: as §1
# ETV2 = target: T10, ETV2 (Homo sapiens, UniProt O00321 1-342); details: protein: recombinant; tags: N-terminal GST; dsDNA, one strand shown
# T10 sequence: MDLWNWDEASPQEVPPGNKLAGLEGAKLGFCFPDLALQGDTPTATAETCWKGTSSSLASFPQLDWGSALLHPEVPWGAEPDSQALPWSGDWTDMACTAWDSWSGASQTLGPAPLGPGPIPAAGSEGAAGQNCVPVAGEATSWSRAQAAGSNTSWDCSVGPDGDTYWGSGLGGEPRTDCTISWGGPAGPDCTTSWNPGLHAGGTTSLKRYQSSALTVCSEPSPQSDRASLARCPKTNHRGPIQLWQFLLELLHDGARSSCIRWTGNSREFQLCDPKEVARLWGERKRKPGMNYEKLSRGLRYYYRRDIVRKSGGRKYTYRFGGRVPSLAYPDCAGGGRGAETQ
# In short: as §1
# ELF3 = target: T11, ELF3 (Homo sapiens, UniProt P78545 1-371); details: protein: recombinant; tags: N-terminal GST; dsDNA, one strand shown
# T11 sequence: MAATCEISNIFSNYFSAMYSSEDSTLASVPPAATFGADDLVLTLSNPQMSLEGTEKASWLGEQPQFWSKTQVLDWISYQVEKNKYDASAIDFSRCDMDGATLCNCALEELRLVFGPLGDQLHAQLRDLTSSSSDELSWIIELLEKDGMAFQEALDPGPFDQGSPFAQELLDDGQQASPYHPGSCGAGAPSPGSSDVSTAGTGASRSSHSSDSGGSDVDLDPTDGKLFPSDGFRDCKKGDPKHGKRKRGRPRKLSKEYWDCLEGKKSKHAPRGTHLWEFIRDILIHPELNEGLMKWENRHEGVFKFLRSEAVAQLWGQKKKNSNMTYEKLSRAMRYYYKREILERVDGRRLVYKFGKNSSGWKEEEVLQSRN
# In short: as §1
# CRX = CRX (Homo sapiens, UniProt O43186 1-299); details: protein: recombinant; tags: N-terminal GST; dsDNA, one strand shown
# CRX, sequence (O43186 whole entry): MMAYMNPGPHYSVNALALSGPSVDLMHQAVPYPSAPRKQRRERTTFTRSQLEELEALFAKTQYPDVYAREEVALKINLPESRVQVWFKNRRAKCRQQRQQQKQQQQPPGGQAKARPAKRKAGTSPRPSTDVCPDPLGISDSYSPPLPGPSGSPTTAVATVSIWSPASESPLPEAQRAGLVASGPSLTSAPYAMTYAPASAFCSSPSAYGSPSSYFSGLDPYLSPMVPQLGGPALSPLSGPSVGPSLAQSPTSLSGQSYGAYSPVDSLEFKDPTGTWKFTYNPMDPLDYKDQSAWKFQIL
# In short: as §1
# ETV1 = ETV1 (Homo sapiens, UniProt P50549 1-477); details: protein: recombinant; tags: N-terminal GST; dsDNA, one strand shown
# ETV1, sequence (P50549 whole entry): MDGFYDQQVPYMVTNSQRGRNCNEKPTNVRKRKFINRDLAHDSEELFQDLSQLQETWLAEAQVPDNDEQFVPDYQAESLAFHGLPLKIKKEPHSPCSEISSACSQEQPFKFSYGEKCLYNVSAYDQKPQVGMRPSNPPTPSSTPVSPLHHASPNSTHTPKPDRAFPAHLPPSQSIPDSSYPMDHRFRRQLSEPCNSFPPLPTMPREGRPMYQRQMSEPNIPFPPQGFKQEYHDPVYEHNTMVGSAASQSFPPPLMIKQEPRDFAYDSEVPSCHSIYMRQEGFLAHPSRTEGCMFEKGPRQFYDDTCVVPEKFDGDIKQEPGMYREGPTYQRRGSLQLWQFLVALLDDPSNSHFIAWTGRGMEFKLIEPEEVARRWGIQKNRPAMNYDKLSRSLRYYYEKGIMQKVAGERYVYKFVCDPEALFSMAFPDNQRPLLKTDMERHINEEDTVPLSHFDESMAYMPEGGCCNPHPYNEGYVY
# In short: as §1
sequence,measurement,setting,value
TTCTTA,binding signal,FLI1,"1.42 fold enrichment (6-mer frequency, TF over GST control)"
same,binding signal,ELK1,"1.43 fold enrichment (6-mer frequency, TF over GST control)"
same,binding signal,GABPA,"1.37 fold enrichment (6-mer frequency, TF over GST control)"
same,binding signal,ERG,"1.4 fold enrichment (6-mer frequency, TF over GST control)"
same,binding signal,ELF1,"1.37 fold enrichment (6-mer frequency, TF over GST control)"
same,binding signal,EHF,"1.28 fold enrichment (6-mer frequency, TF over GST control)"
same,binding signal,SPI1,"1.34 fold enrichment (6-mer frequency, TF over GST control)"
same,binding signal,SPIB,"1.28 fold enrichment (6-mer frequency, TF over GST control)"
same,binding signal,ELK3,"1.5 fold enrichment (6-mer frequency, TF over GST control)"
same,binding signal,FEV,"1.32 fold enrichment (6-mer frequency, TF over GST control)"
same,binding signal,ETV5,"1.33 fold enrichment (6-mer frequency, TF over GST control)"
same,binding signal,HSF1,"1.85 fold enrichment (6-mer frequency, TF over GST control)"
same,binding signal,SPIC,"1.71 fold enrichment (6-mer frequency, TF over GST control)"
same,binding signal,ELF4,"1.41 fold enrichment (6-mer frequency, TF over GST control)"
same,binding signal,ELK4,"1.5 fold enrichment (6-mer frequency, TF over GST control)"
same,binding signal,ETV2,"1.36 fold enrichment (6-mer frequency, TF over GST control)"
same,binding signal,ELF3,"1.47 fold enrichment (6-mer frequency, TF over GST control)"
same,binding signal,CRX,"2.21 fold enrichment (6-mer frequency, TF over GST control)"
same,binding signal,ETV1,"1.36 fold enrichment (6-mer frequency, TF over GST control)"
